# Screens: PubChem, several laboratories
# Only some compounds are listed: those with a hit (about 4.6% of all), similar ones and a draw of the others.
# SKKanGAS inh = SKKanGAS growth inhibition; hit rate 1.3% among 300,000; inhibition, % at 7.5 µM; AID 1662; S. pyogenes SKKanGAS, kanamycin growth, BacTiter-Glo, 6 h;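 active means mean replicate score, as percent of positive control median, at least 50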;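 further: strain carries kanamycin resistance gene driven by streptokinase promoter and grows in 40 µg/ml kanamycin; loss of luminescence reflects streptokinase promoter inhibition or plain growth inhibition; 0% = median of DMSO wells and 100% = positive control at its reference dose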
# tim23-1 inh = tim23-1 yeast growth inhibition; AID 463212; inhibition, % at 20 µM; S. cerevisiae tim23-1 growth, BacTiter-Glo luminescence, 24 h; hit rate 1.3% among 330,000;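 active means growth inhibition of the mutant yeast at or above 50%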;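 further: temperature-sensitive mutant grown at 25 °C; plate controls were DMSO-treated mutant yeast for no effect and medium wells lacking yeast for full effect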
# V-ATPase pHluor = yeast V-ATPase proton transport regulation by pHLuorin; S. cerevisiae, pHLuorin cytosolic pH fluorescence; response, % at 10 µM; hit rate 0.37% among 350,000; in the data active means response mostly above about 7.3%, no sharp cut-off; inactive means mostly below about 5.4%; further: actives read high
# tim10-1 inh = inhibits growth of tim10-1 mutant yeast; S. cerevisiae tim10-1 ts strain growth, BacTiter-Glo, 24 h; hit rate 2.2% among 330,000; AID 463190; inhibition, % at 20 µM;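 active means inhibition of at least 40%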;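 further: mutant grown at 25 °C; 0% = DMSO wells with yeast and 100% = wells holding no yeast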
# TIM10 inh = inhibits growth of TIM10 yeast strain. hit rate 1.4% among 330,000. S. cerevisiae TIM10 strain growth, BacTiter-Glo luminescence, 24 h. AID 463195. inhibition, % at 10 µM;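 active means inhibition of 40% or more at the single tested concentration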;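 further: wild-type TIM10 isogenic control strain grown at permissive 25 °C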
# PfHsp90 yeast 2 = reduces growth (ATP signal) of yeast expressing P. falciparum Hsp90; AID 504621; inhibition, % at 9.4 µM; S. cerevisiae expressing PfHsp90, BacTiter-Glo ATP, 48 h; yeast lacking PDR1 and PDR3 efflux regulators; hit rate 0.32% among 310,000;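 active means every replicate shows inhibition above about 80%, whatever the replicate mean, limit read from the data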;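 further: 0% = DMSO neutral controls and 100% = 20 µM radicicol positive controls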
# tim10 confirm = TIM10 yeast growth inhibition, confirmed; shares compounds with TIM10 inh; S. cerevisiae tim10 strain growth, BacTiter-Glo luminescence, 24 h; inhibition, % at 10 µM; hit rate 63% among 4,600;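 active means inhibition of yeast growth at or above a set limit in either of two replicates at 10 µM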;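 further: this counterscreen used the strain with wild-type TIM10; 0% = yeast with DMSO and 100% = medium wells lacking yeast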
# The depositor's hits bear a star; / = no result shown.
SMILES,SKKanGAS inh,tim23-1 inh,V-ATPase pHluor,tim10-1 inh,TIM10 inh,PfHsp90 yeast 2,tim10 confirm
CCCCn1c(N)c(N(CC)C(=O)c2cc3c(s2)CCCCC3)c(=O)[nH]c1=O,-8,11,-1,19,15,-3,/
CC1CCCN(C(=O)COC(=O)C2=COCCO2)C1 (stereo not drawn),/,11,-2,18,0,4,/
O=C(NC(=S)Nc1ccccc1Br)C1CC1,3,48,4,30,10,-17,/
COc1ccc(-c2csc(CCN3N=C(C)CC3=O)n2)cc1,15,8,0,29,5,-13,/
CCn1c(-c2cc(-c3ccc(C)cc3)nc3ccccc23)n[nH]c1=S,-10,49,3,33,42*,-26,41*
CN1CCCN(C(=O)c2c(F)cccc2Cl)CC1,1,5,0,-24,-4,-6,/
N/C(=N\OC(=O)CCCc1ccccc1)c1ccc(Br)cc1,1,19,2,25,23,-4,/
Cc1ccc(NCc2ccccc2O)cc1C,-8,-4,3,-6,-9,-105,/
O=C(Oc1ccc2[nH]cc(CCN3C(=O)c4ccccc4C3=O)c2c1)c1ccco1,-15,30,-2,31,43*,/,39*
Cc1ccc2c(c1)Cc1nc3ccccc3nc1-2,15,42,1,19,46*,-64,51*
CC1CCN(S(=O)(=O)c2ccc3c(c2)N(CC(=O)NCCN2C(C)CCCC2C)C(=O)CS3)CC1 (stereo not drawn),6,-19,-4,-1,6,10,/
c1ccc2[nH]c(CSc3nc4ccccc4s3)nc2c1,17,23,2,33,68*,-6,59*
S=c1nc(-c2ccc(Br)cc2)oc2c1CCCC2,8,3,-1,35,26,-4,/
Cn1ncc(N=Cc2ccc([N+](=O)[O-])cc2)c1C(=O)N1CCOCC1,-4,-2,4,-4,-2,1,/
CC(=O)OCC1OC(n2cc(F)c(=O)[nH]c2=O)C(OC(C)=O)C1OC(C)=O (stereo not drawn),12,8,-1,3,10,1,/
COc1cc(OC)cc(C(=O)N[C@H](C(=O)NC2CCCc3ccccc32)C(C)C)c1 (stereo partly drawn),/,-8,-1,3,2,-26,/
CCNc1ccc(Br)cc(C(=O)/C=C/c2ccccc2Cl)c1=O,-2,27,-2,39,45*,/,17
O=C(Nc1cc(Sc2ccccn2)cc([N+](=O)[O-])c1)c1ccc(Cl)cc1,38,2,2,2,2,-15,/
CN(CC(=O)Nc1cccc(Cl)c1)C1=NS(=O)(=O)c2ccccc21,/,-9,3,-4,-5,/,/
Oc1ccc(F)c2cccnc12,-17,-4,4,0,8,27,/
CCCCN1CC(C)(C)[C@H](CC(=O)NC)C1=O,/,/,-1,/,/,/,/
O=C1CSC(c2ccccc2Br)N1c1ccc(Cl)cn1 (stereo not drawn),9,49,3,27,41*,/,29
CC(NC(=S)Nc1ccc(OC(F)F)c(Cl)c1)C(C)(C)C (stereo not drawn),27,30,3,38,51*,13,38*
COc1ccc(-c2nc3ccccc3s2)cc1O,0,0,0,26,47*,14,-24
COc1cccc(C2NC(=O)c3ccccc3O2)c1OCc1ccccc1F (stereo not drawn),17,27,-3,27,43*,-81,27
SMILES,SKKanGAS inh,tim23-1 inh,V-ATPase pHluor,tim10-1 inh,TIM10 inh,PfHsp90 yeast 2,tim10 confirm
Cc1occc(=O)c1OCc1ccccc1,-16,-6,-1,-11,94*,4,0
O=C(Nc1c(F)cccc1F)c1cnc(N2CCN(c3ccccn3)CC2)c2ccccc12,1,31,7,35,43*,-13,38*
Cc1ccc2nc(-c3cccnc3)c(NC3CCCCC3)n2c1,1,31,-4,28,22,0,/
Cc1nnc(-c2cccc(Br)c2)c2cn(-c3ccccc3)nc12,9,27,1,32,46*,-43,46*
O=S1(=O)C[C@@H](N2CCC(Cc3ccccc3)CC2)[C@H](COCc2ccccc2)N1,/,/,-1,/,/,/,/
O=C(N/N=C/c1ccc([N+](=O)[O-])cc1)c1cc(C2CC2)[nH]n1,7,23,-1,36,51*,-16,56*
CC1CCN(c2ccccc2NC(=O)c2ccc(F)cc2)CC1,21,25,-1,26,19,35,/
COc1cccc(C(C#N)NCCCNC(C#N)c2cccc(OC)c2OC)c1OC (stereo not drawn),/,/,-3,/,/,-7,/
O=C(Nc1ccc2c(c1)Cc1ccccc1-2)c1ccncc1,-4,43,0,18,57*,24,4
Cc1cccc(NC(=O)Cn2c(=O)n3nc(CCn4nc(C)cc4C)nc3c3ccccc32)c1,-4,11,3,12,11,-2,/
CC(=O)Nc1c(Br)cc2c(c1Br)C(=O)c1ccccc1-2,/,/,-4,/,/,23,/
Cc1cc(C)c(-n2c(C)cc(/C=C3/NC(=O)NC3=O)c2C)c(C)c1,10,23,/,38,52*,/,-13
Cc1nc(NC(=O)c2cccnc2Cl)sc1C,-9,-4,2,2,14,0,/
FC(F)Oc1ccc(NC(=S)NCc2ccccc2)cc1Cl,4,24,-3,31,50*,/,33*
COc1cccc(C(=O)COC(=O)C(C)N2C(=O)C3C4C=CC(C4)C3C2=O)c1 (stereo not drawn),-9,32,-2,18,6,15,/
O=C(CCl)NC(=O)NC12CC3CC(CC(C3)C1)C2,0,/,3,/,/,16,/
CCN1c2ccccc2-c2nc3ccccc3n2C1c1ccco1 (stereo not drawn),2,35,2,30,40*,-14,35*
O=C(COC(=O)c1ccc([N+](=O)[O-])s1)Nc1ccc(F)cc1,/,37,1,-34,74*,-8,77*
O=C(COc1cccc(NC(=O)c2ccccc2)c1)c1ccc(F)cc1,-10,8,1,-5,42*,-29,34*
Cn1c(N2CCC(C(N)=O)CC2)nc2c1c(=O)n(Cc1ccc(Cl)cc1)c(=O)n2C,7,8,-2,13,9,30,/
O=C(CSc1ncn(-c2ccccc2)n1)c1cccs1,0,16,1,28,48*,-31,-7
